Test [1] is described as follows: resazurin metabolic signal in HepG2 cells – cell-based, resazurin fluorescence, 24 h, PK04 Diversity Set, profiling panel (AID 1172). The following applies: HepG2 viability, higher = more signal.
Test [2] is described as follows: budding yeast growth changes without added modifier – OD600, strain BY4716, 24 h, basal condition, primary screen (AID 1173). The following applies: S. cerevisiae BY4716 growth, OD600, 24 h; higher = more signal, called active from +8 up or from −8 down.
Test [3] is described as follows: viability profiling in MM1S myeloma cells – cell-based, resazurin fluorescence, basal, 24 h, PK04 Diversity Set, profiling panel (AID 1174).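 Also: MM1S multiple myeloma cell line.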 The following applies: higher = more signal, called active from +8 up or from −8 down. In general terms: The colour change of resazurin is a common sign of viable cells or microbes.
Test [4] has as its target Dihydroorotate dehydrogenase (quinone), mitochondrial (Plasmodium falciparum (isolate 3D7)) (UniProt Q08210). Put plainly: inhibition of P. falciparum DHODH – biochemical, C-terminal His tag, absorbance 600 nm, primary screen (AID 1175).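 Also: recombinant parasite enzyme with a five histidine tag at its C terminus.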 The following applies: PfDHODH enzyme, DCIP absorbance 600 nm; higher = more signal, called active from +8 up or from −8 down.
The nature of test [5]: inhibition of PAO1 biofilm formation – strain PAO1, LB-PBS medium, absorbance 600 nm, primary screen (AID 1176). The following applies: P. aeruginosa PAO1 growth/biofilm, A600, 12 h; higher = more signal.
The nature of test [6]: growth modulation of vineyard yeast isolate – strain RM11-1a, OD600, basal, 24 h, primary screen (AID 1177).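 Also: cultures grown under basal conditions with no added stressor.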 The following applies: S. cerevisiae RM11-1a growth, OD600, 24 h; higher = more signal, called active from +8 up or from −8 down.
Test [7] is described as follows: growth of efflux-deficient E. coli DRC39 – strain DRC39, OD650, 24 h, E. coli filamentation inducers, primary screen (AID 1178).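 Also: growth measured as culture turbidity by optical density at 650 nm.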 The following applies: E. coli DRC39 acrAB, higher = more signal, called active from +8 up or from −8 down.
A short description of test [8]: growth of efflux-deficient E. coli DRC39 – strain DRC39, OD650, 48 h, E. coli filamentation inducers, primary screen (AID 1179).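 Also: screen aims at cell division blockers that make cells filament.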 As to conditions: E. coli DRC39 delta-acrAB growth, higher = more signal, called active from +8 up or from −8 down.
Test [9] is described as follows: viability profiling in RPMI8226 myeloma cells – cell-based, resazurin fluorescence, basal, 24 h, PK04 Diversity Set, profiling panel (AID 1180).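 Also: RPMI8826 multiple myeloma cell line at 5000 cells per well.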 The following applies: higher = more signal.
Test [10] concerns the target E3 ubiquitin-protein ligase XIAP (Homo sapiens) (UniProt P98170). Kind of test: small molecules binding XIAP protein – biophysical, small-molecule microarray, fluorescence 635 nm, primary screen (AID 1181).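 Also: score merges 667 nm emission and signal to noise over triplicate slides.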 As to conditions: higher = more signal.
Test [11] relates to XIP peptide (Xip251-270) binding. Put plainly: XIP fragment 251-270 binding compounds – biochemical, small-molecule microarray, fluorescence 635/667 nm, 0.1 µg/mL protein, primary screen (AID 1182). The following applies: fluorescent protein binding, 635 nm, higher = more signal, called active from +8 up or from −8 down.
Another test relates to XIP peptide (Xip251-270). Put plainly: compounds binding XIP fragment 251-270 – biochemical, small-molecule microarray, fluorescence 635/667 nm, 0.5 µg/mL protein, primary screen (AID 1183). As to conditions: fluorescence 635 nm, higher = more signal.
Test [12] is described as follows: blood-stage malaria parasite viability loss – strain 3D7, DAPI fluorescence, 100 nL, primary screen (AID 1184).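 Also: parasites grown inside human red blood cells in medium with human serum.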 The following applies: P. falciparum 3D7 growth, 3 d, higher = more signal.
Test [13] concerns the target Homeobox protein Hox-A13 (Mus musculus) (UniProt Q62424). Kind of test: disruptors of Hoxa13 oligonucleotide interaction – biochemical, fluorescence polarization, labeled oligonucleotide, primary screen (AID 1185). The following applies: Hoxa13:DNA binding, 15 min, higher = more signal, called active from +8 up or from −8 down. In general terms: Fluorescence polarisation rises when a labelled molecule tumbles more slowly, as on binding a larger partner.

The nature of test [14]: blockers of DNA damage checkpoint Chk1 activation – imaging, HeLa, hydroxyurea, phospho-Chk1 antibody, percent positive cells, primary screen (AID 1186). As to conditions: hydroxyurea-induced phospho-Chk1 immunofluorescence imaging, higher = more signal.
Test [15] can be described thus: blockers of DNA damage checkpoint Chk1 activation – imaging, HeLa, hydroxyurea, phospho-Chk1 nuclear intensity, primary screen (AID 1187). The following applies: hydroxyurea-induced phospho-Chk1 immunofluorescence imaging, higher = more signal.

Activity calls are given as the source filed them. Unless noted, no rule for the calls is given here.

Chain of Homeobox protein Hox-A13 (Mus musculus) (Q62424 whole entry, looked up): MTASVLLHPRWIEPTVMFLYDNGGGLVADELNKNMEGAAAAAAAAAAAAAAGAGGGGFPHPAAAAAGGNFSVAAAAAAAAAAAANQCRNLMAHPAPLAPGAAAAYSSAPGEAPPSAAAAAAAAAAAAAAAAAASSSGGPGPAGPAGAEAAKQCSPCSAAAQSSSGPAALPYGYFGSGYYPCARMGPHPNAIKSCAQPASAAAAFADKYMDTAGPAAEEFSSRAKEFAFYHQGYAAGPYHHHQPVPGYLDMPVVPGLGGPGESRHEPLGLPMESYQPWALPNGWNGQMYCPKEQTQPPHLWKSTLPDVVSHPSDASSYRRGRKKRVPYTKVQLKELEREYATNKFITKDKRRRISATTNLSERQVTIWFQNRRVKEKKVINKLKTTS
Chain of Dihydroorotate dehydrogenase (quinone), mitochondrial (Plasmodium falciparum (isolate 3D7)) (Q08210 whole entry, looked up): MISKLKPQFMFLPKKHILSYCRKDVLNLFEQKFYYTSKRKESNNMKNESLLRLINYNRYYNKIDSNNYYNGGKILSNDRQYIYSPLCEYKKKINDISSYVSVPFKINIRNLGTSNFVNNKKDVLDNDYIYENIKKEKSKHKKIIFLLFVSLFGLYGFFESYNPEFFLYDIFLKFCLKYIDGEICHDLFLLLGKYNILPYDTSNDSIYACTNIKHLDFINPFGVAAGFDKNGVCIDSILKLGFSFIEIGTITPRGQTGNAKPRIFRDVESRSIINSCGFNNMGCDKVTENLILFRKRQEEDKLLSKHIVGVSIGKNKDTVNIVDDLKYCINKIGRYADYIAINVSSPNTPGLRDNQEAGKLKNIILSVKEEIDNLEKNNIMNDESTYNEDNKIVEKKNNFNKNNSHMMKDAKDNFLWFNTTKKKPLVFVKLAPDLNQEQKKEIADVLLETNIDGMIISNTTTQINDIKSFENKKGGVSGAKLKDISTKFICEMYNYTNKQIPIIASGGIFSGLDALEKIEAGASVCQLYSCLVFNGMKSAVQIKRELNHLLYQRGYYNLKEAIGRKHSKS
Chain of E3 ubiquitin-protein ligase XIAP (Homo sapiens) (P98170 whole entry, looked up, the tested form may be a part): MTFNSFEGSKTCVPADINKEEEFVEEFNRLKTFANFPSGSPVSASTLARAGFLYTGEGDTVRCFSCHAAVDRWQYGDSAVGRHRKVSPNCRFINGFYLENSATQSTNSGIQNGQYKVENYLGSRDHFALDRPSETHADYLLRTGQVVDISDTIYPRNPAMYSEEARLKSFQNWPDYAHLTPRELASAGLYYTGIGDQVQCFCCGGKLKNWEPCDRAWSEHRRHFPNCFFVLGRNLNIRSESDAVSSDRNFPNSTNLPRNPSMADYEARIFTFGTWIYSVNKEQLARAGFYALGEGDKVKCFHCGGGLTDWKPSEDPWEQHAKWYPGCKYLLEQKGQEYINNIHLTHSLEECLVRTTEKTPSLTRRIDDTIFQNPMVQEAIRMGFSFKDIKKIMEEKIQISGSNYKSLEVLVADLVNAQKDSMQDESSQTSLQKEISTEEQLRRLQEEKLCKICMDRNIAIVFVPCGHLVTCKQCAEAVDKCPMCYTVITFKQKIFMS

Regarding `C=C[C@@H](C)[C@H](OC(=O)Nc1ccc(SC)cc1)c1ccc(OCCO)cc1`, the z-score in test [1] was 0.571; in test [2] it was -3.42 (inactive); in test [3] it was -0.0261 (inactive); in test [5], 0.638 (inactive); in test [6], 0.0728 (inactive); in test [7] it was -0.217 (inactive). For the same molecule, the z-score in [8] was 0.511 (inactive); in test [9], 0.152; in test [12] it was -0.005; in test [13], -4.89 (inactive); in [14], -0.405 (inactive); in [15], 0.433 (inactive). Also, the composite z-score in test [4] is -1.16 (inactive); in test [10], -0.111; in test [11], 0.263 (inactive); in the test on XIP peptide (Xip251-270), -0.0795.

For `COCCCNC(=O)[C@]1(Cc2ccccc2CN=[N+]=[N-])N=C(c2ccc(OCCCO)cc2)O[C@@H]1c1ccccc1`, the z-score is 1.27 in test [1]; -0.682 (inactive) in test [2]; -1.48 (inactive) in test [3]; -0.441 (inactive) in test [5]; 0.916 (inactive) in test [6]; 1.18 (inactive) in test [7]. Further, the z-score in test [8] was 0.422 (inactive); in test [9], -3.11; in test [12], -2.41; in test [13], -6.44 (inactive); in test [14], -0.401 (inactive); in [15] it was -0.24 (inactive). In addition, the composite z-score is 0.633 (inactive) in test [4], 0.216 in test [10], 0.0968 (inactive) in [11] and 0.598 in the test with XIP peptide (Xip251-270).

On to `CC(C)CNC(=O)[C@@]1(c2ccc([N+](=O)[O-])cc2)CC(=O)N(C2CCCCC2)[C@@H]1c1ccc(CO)cc1I`, for which the z-score in [1] is 0.201; in test [2], -0.871 (inactive); in test [3], -0.0126 (inactive); in test [5] it was 0.304 (inactive); in [6] it was -0.294 (inactive); in test [7] it was 0.175 (inactive). The z-score in test [8] was -0.683 (inactive); in [9], 0.447; in test [12] it was -0.923; in test [13], -4.89 (inactive); in [14] it was 0.093 (inactive); in [15], -0.208 (inactive). Further, the composite z-score in test [4] was 0.797 (inactive); in test [10], 0.169; in test [11], 0.551 (inactive); in the test with XIP peptide (Xip251-270) it was 0.792.

As to `C=C(/C(=C/C[C@@H](OC(=O)c1ccncc1)c1ccc(OCCO)cc1)c1cc(C(=O)OC)ccc1OC)C(C)C`, the z-score in test [1] was 1.54; in test [2] it was 0.542 (inactive); in [3], 0.288 (inactive); in test [5] it was 0.224 (inactive); in test [6] it was -0.0338 (inactive); in test [7], 0.945 (inactive). The z-score in [8] was 0.52 (inactive); in test [9] it was 0.352; in [12], -2.78; in test [13], -3.5 (inactive); in test [14], -0.899 (inactive); in [15] it was -0.125 (inactive). In addition, the composite z-score was -0.444 (inactive) in test [4], -0.0916 in [10], 0.281 (inactive) in [11] and 0.309 in the test on XIP peptide (Xip251-270).

For `COCCOC(=O)N1C(=O)[C@@]2(c3cc(C#CC4(O)CCCCCC4)ccc31)[C@H](C(N)=O)[C@H]1C(=O)O[C@H](c3ccccc3)[C@H](c3ccccc3)N1[C@@H]2c1ccc(O)cc1`, the z-score in test [1] was 0.061; in test [2] it was -0.676 (inactive); in test [3], -0.907 (inactive); in test [5], 0.51 (inactive); in test [6], 0.389 (inactive); in [7], -0.0029 (inactive). For the same molecule, the z-score was 0.761 (inactive) in test [8]; -1.73 in test [9]; 0.997 in test [12]; -2.76 (inactive) in test [13]; -0.102 (inactive) in test [14]; 0.245 (inactive) in test [15]. The composite z-score in [4] is -0.942 (inactive); in test [10] it was -0.144; in test [11] it was 0.722 (inactive); in the test with XIP peptide (Xip251-270) it was 0.503.

In the case of `CCCC=C(CCC)[C@@H](NP(=O)(c1ccccc1)c1ccccc1)c1ccc(C(F)(F)F)cc1`, the z-score is 1.02 in test [1]; 0.534 (inactive) in test [2]; 0.839 (inactive) in test [3]; -0.511 (inactive) in test [5]; -0.359 (inactive) in test [6]; 0.3 (inactive) in test [7]. Moreover, the z-score is -0.93 (inactive) in test [8]; 0.495 in test [9]; -0.591 in test [12]; -1.19 (inactive) in [13]; 0.272 (inactive) in test [14]; -0.0984 (inactive) in test [15]. For the same molecule, the composite z-score in test [4] was 0.0197 (inactive); in test [10] it was 0.328; in [11], -0.185 (inactive); with XIP peptide (Xip251-270), 0.258.

As to `O=C1c2ccccc2[C@@]2(Cc3ccccc3N(C3CC3)C2=O)[C@H](c2ccc(CO)cc2)N1C1CCCCC1`, the z-score was -0.319 in [1]; 0.979 (inactive) in test [2]; -0.36 (inactive) in test [3]; 0.264 (inactive) in test [5]; 1.24 (inactive) in [6]; 0.609 (inactive) in test [7]. Further, the z-score was 0.106 (inactive) in [8]; -0.546 in test [9]; -0.323 in [12]; -2.14 (inactive) in test [13]; 0.353 (inactive) in test [14]; 0.349 (inactive) in test [15]. For the same molecule, the composite z-score in test [4] is -4.68 (inactive); in test [10], 0.242; in test [11], -0.241 (inactive); with XIP peptide (Xip251-270), -0.76.

With `COCCOC(=O)N1C(=O)[C@@]2(c3cc(C#CC4=CCCCC4)ccc31)[C@H](C(=O)N1CCN(c3ncccn3)CC1)[C@H]1C(=O)O[C@H](c3ccccc3)[C@H](c3ccccc3)N1[C@@H]2c1ccc(O)cc1`, the z-score in test [1] is -0.173; in [2], 1.14 (inactive); in test [3] it was -1.81 (inactive); in test [5] it was 1.16 (inactive); in test [6] it was 1.69 (inactive); in test [7], -0.766 (inactive). The z-score was -0.0604 (inactive) in test [8]; -0.765 in [9]; -1.29 in test [12]; 0.446 (inactive) in [13]; 0.247 (inactive) in test [14]; 0.0658 (inactive) in test [15]. The composite z-score in test [4] is 0.332 (inactive); in test [10], 0.0589; in [11], 0.481 (inactive); in the test with XIP peptide (Xip251-270), 0.685.

In the case of `COCCOC(=O)N1C(=O)[C@@]2(c3cc(C#CCC(C(=O)OC)C(=O)OC)ccc31)[C@H](c1ccc(OCCO)cc1)N1[C@H](c3ccccc3)[C@H](c3ccccc3)OC(=O)[C@H]1[C@@H]2C(=O)N1CCN(c2ncccn2)CC1`, the z-score is 1.27 in test [1]; 0.588 (inactive) in test [2]; -0.199 (inactive) in test [3]; 2.06 (inactive) in test [5]; 1.82 (inactive) in [6]; 0.362 (inactive) in [7]. Besides, the z-score in [8] is -0.108 (inactive); in [9], 0.262; in test [12] it was -2.25; in test [13] it was 2.08 (inactive); in [14] it was -0.163 (inactive); in test [15], -0.0755 (inactive). The composite z-score in [4] is 1.35 (inactive); in test [10] it was -0.22; in test [11] it was 1.42 (inactive); with XIP peptide (Xip251-270), 0.824.

On to `O=C1O[C@@H](c2ccccc2)[C@@H](c2ccccc2)N2[C@@H](c3ccc(O)cc3)[C@]3(C(=O)Nc4ccc(C#CCCO)cc43)[C@@H](C(=O)Nc3nc4ccccc4s3)[C@H]12`, for which the z-score in test [1] is 0.43; in test [2], 0.442 (inactive); in test [3], 0.307 (inactive); in [5] it was 0.513 (inactive); in test [6] it was 0.948 (inactive); in test [7], -0.0791 (inactive). For the same molecule, the z-score was 0.282 (inactive) in test [8]; 0.73 in [9]; 0.204 in test [12]; -0.524 (inactive) in test [13]; 0.151 (inactive) in test [14]; 0.283 (inactive) in test [15]. Moreover, the composite z-score in [4] is -0.292 (inactive); in test [10], -0.0918; in test [11], 0.336 (inactive); in the test on XIP peptide (Xip251-270), 0.732.

Values taken from PubChem BioAssay.
